Source: PubChem
Only some compounds are listed: those with a hit (about 1.6% of all), similar ones and a draw of the others.
MOR-DOR ag: agonists of human mu-delta opioid receptor heterodimerization | activation, % at 9.3 µM | cells, OPRM1-OPRD1 heterodimerization, luminescence | actives 0.3% (n = 340,000) | P35372+P41143; in the data active means activation above about 18%;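 further: 0% = vehicle-treated cells and 100% = reference agonist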
HTR5A ag ctr: counter-screen for OPRM1-OPRD1 agonists: human HTR5A agonism; P47898; HTR5A agonist assay, luminescence, cell-based; activation, % at 9.3 µM; actives 0.61% (n = 340,000); in the data active means activation mostly above about 9.5%, no sharp cut-off; inactive means mostly below about 7.6%;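 further: 0% = cells with vehicle only and 100% = reference agonist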
HTR5A inv ag: counter-screen for OPRM1-OPRD1 inverse agonists: human HTR5A inverse agonism | inhibition, % at 9.3 µM | HTR5A cell line, luminescence | actives 0.083% (n = 340,000) | P47898; in the data active means inhibition mostly above about 23%, no sharp cut-off; inactive means mostly below about 18%;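 further: 0% = cells with DMSO and 100% = no-cell wells with DMSO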
MOR-DOR inv ag: mu-delta opioid heterodimer inverse agonism. cell-based MOR-DOR heterodimer luminescence. inhibition, % at 9.3 µM. actives 0.21% (n = 340,000); in the data active means inhibition above about 22%, passing the limit was not always enough;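 further: 0% = cells with DMSO and 100% = wells without cells with DMSO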
m5-HT2A agonist: mouse HTR2A agonism via beta-arrestin recruitment. actives 0.66% (n = 360,000). activation, % at 7.6 µM. CHO-K1 mHTR2A beta-arrestin complementation, luminescence; percent of 30 µM serotonin response. AID 624169. P35363;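 active means activation above a run cutoff, the mean activation of all tested compounds plus 3 SD, cut at about 14% in these data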;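 further: 0% = plate median of compound wells and 100% = 30 µM serotonin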
Target sequence (P35363 whole entry, looked up): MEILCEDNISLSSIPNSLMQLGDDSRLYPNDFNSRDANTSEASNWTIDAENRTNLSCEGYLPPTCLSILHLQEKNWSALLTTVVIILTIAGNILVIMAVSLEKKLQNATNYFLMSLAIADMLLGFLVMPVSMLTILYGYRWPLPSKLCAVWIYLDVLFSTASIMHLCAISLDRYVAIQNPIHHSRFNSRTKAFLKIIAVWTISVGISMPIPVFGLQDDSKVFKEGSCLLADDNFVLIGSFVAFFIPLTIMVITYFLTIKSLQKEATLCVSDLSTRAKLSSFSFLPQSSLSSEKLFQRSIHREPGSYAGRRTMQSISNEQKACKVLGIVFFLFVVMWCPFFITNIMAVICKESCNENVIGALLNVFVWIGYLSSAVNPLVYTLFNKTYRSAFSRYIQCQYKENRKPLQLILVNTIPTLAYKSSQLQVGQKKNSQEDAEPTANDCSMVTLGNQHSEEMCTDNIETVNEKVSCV
Numbers without * were called inactive; i = inactive; . = not tested or not shown.

SMILES	MOR-DOR ag	HTR5A ag ctr	HTR5A inv ag	MOR-DOR inv ag	m5-HT2A agonist
COc1ccccc1N1CCN(C(=O)c2cc3c(s2)CCCCC3)CC1	2	10*	-19	-8	-7
OCCCNc1ncnc2sc(-c3ccccc3)cc12	2	5	-14	-13	-1
CCCCCCCCN1C(=O)[C@H](CC(=O)N2CCCCC2)C[C@@]2(C(=O)OC)CC(C)(C)CC=C12	.	.	.	.	-8
Cc1cccc(OCC(=O)NCC(=O)N/N=C/c2ccccc2)c1	1	10*	-27	-8	7
Cc1nc(Cc2nnc(SC(C)C(=O)Nc3ccccc3)o2)cs1 (stereo not drawn)	.	.	.	.	11
Cc1cc2nc(C(C)(C)C)c(Cc3ccsc3)n2c(C)c1Br	.	.	.	.	-1
CCCCCCN(C(=O)CCl)c1ccccc1	53*	64*	-7	-271	3
COc1ccc(Cc2c(-c3ccc(C#N)cc3)nc3c(Cl)cc(C(F)(F)F)cn23)c(C)c1	.	.	.	.	1
COc1ccc(CN(C)C(=O)/C=C/[C@H]2O[C@@H](n3cc(C)c(=O)[nH]c3=O)C[C@@H]2O)cc1OC	.	.	.	.	0
CC(=O)Nc1ccc(S(=O)(=O)NN=Cc2ccc(Cl)c(Cl)c2)cc1	-6	12*	-46	30	0
COc1cc(NS(=O)(=O)c2ccc(C)cc2)c2ncccc2c1	-9	-3	18	47*	-2
COc1ccc(S(=O)(=O)N2CCCCC2c2cc(C(=O)Nc3ccc(F)c(Cl)c3)no2)cc1 (stereo not drawn)	.	.	.	.	-2
CCOC(=O)C1(CCOC)CCN(Cc2ccc(COC)o2)CC1	0	12*	-5	-1	3
O=C(c1ccc(-c2cccc(C(F)(F)F)c2)o1)N1CCCC(C(F)(F)F)C1 (stereo not drawn)	6	11*	-29	-33	6
COC(=O)[C@H](NCc1ccc(OC)c(B(O)O)c1)C(C)C	-4	11*	-39	21	0
COC(=O)c1ccccc1OCCOCCOc1cccc2cccnc12	-2	11*	-42	9	0
CC1(c2nnnn2Cc2ccccc2)CCC(=O)N1Cc1ccco1 (stereo not drawn)	.	.	.	.	1
COc1ccc(Nc2nc(Nc3ccc(OC)cc3)nc(SC3=NCCS3)n2)cc1	0	9.8*	-38	-1	-3
COc1ccc(C(=O)/C=C/C(=O)N(CC(=O)NC2CCCCC2)CC2CCCO2)c(O)c1 (stereo not drawn)	-6	2	-5	33*	-10
CCCCn1c(O)c2n(c1=O)Cc1ccccc1N=C2c1ccc(C)cc1	.	.	.	.	3
O=C(Nc1ccccc1)N(CCCN1CCOCC1)Cc1cccs1	0	-2	7	2	-2
CC(=O)Nc1ccc(C(=O)N2CCCC(c3cc(C(=O)NCc4ccccc4)no3)C2)cc1 (stereo not drawn)	.	.	.	.	-2
CCOC(=O)C1(CCOc2ccccc2)CCN(Cc2ccccc2O)CC1	1	-3	12	-4	-7
C=C(C)c1cccc(C(C)(C)NC(=O)NCc2ccc(OC)c(OC)c2)c1	-2	-2	-28	9	24*
CCN(CC)c1ccc(N=C2C(=O)Nc3ccccc32)cc1	-5	-3	10	24	0
SMILES	MOR-DOR ag	HTR5A ag ctr	HTR5A inv ag	MOR-DOR inv ag	m5-HT2A agonist
O=C(CSC1=NCCS1)c1ccc(Cl)cc1	2	11*	-30	-13	3
OC[C@@H]1CN(Cc2ccncc2)C[C@H](n2cnc3c(NCc4ccncc4)ncnc32)O1	.	.	.	.	6
CCCC(=O)Nc1c(C(=O)OCC)[nH]c2ccccc12	-3	2	-7	14	-4
CCn1c(C)nc2cc(C(=O)N/N=C/c3ccc(O)c(O)c3O)ccc21	8	13*	-32	-49	7
CCCCCCCCCCOC(=O)Cn1c(COc2cccc(C)c2)[n+](C)c2ccccc21	7	13*	-47	-36	0
CCCNc1[nH]c(=O)n(C)c(=O)c1N=O	0	9.6*	6	2	2
CCc1nc2c(OCc3ccc(Cl)cc3)cccn2c1N(C=O)Cc1ccc(OC)cc1	.	.	.	.	-4
CC1CCN(CCCn2c(=S)[nH]c3c(sc4ccc([N+](=O)[O-])cc43)c2=O)CC1	2	9.7*	-27	-8	1
CCCCNC(=O)c1nc(C2CCN(S(=O)(=O)c3c(F)cccc3F)CC2)oc1-c1ccccc1	.	.	.	.	3
COc1ccc(C(=O)Cc2cc3cccc(OC)c3oc2=O)cc1	-1	2	-8	6	3
O=C(NC1CC1)c1cccc(NC(=O)c2cn3ccccc3n2)c1	-5	13*	-9	20	-2
Cc1ccc(C(O)c2ncc(-c3ccccc3)[nH]2)c(C)c1 (stereo not drawn)	.	.	.	.	3
COc1ccc(C(=O)N/C(=C/c2cccnc2)C(=O)N2CCCCCC2)cc1OC	-1	8.8*	-33	7	-1
CCOC(=O)N1C(=O)[C@@](CC)(c2ccccc2)N1C(=O)OCC	-2	-1	5	9	0
CCOC(=O)C1Oc2ccccc2C(c2cccc3ccccc23)=C1C(=O)OC (stereo not drawn)	0	-2	9	1	-4
c1ccc(Nc2nc(N3CCCC3)nc(N3CCCC3)n2)cc1	2	13*	20	-8	-5
CC(C)NC(=O)C1(C)CN(S(C)(=O)=O)CC(=O)N1CCOc1ccccc1 (stereo not drawn)	.	.	.	.	-3
Cc1cc(C(=O)Nc2cccnc2)on1	0	2	-5	-1	15*
CCCC[C@@H]1C=C(C(=O)O)[C@H](c2ccc(Cl)cc2)N1S(=O)(=O)c1ccc(C)cc1	-3	4	-13	14	-2
COc1cc(NC(C(=O)Nc2cccc(C(C)=O)c2)c2ccccc2)cc(OC)c1OC (stereo not drawn)	2	13*	-23	-9	1
c1ccc(Nc2nc(N3CCCCC3)nc(N3CCCCC3)n2)cc1	0	-1	-8	-2	-1
O=C(NCc1ccccc1Cl)[C@H]1CCCN1C(=O)[C@H]1CCCN1C(=O)c1cccc2ccccc12	.	.	.	.	10
CCCS(=O)(=O)NC(=O)C1(C)CCN(C(=O)c2cccnc2Oc2ccccc2)C1 (stereo not drawn)	.	.	.	.	7
O=C(O)c1ccc(-c2nc(-c3ccccc3Cl)cs2)cc1	-2	5	-27	13	-1
Cc1ccc2nc(SCn3nnc4ccccc4c3=O)[nH]c2c1	-3	-4	15	16	1
Cc1cccc(Nc2nc(CC(=O)O)cs2)c1	0	11*	5	1	-3
O=C(NC1CCCCCC1)C1CCCN(S(=O)(=O)c2cnc[nH]2)C1 (stereo not drawn)	-1	0	0	7	24*
COc1ccc(/C=C/C(=O)OCC(=O)NCCNC(=O)COC(=O)/C=C/c2ccc(OC)cc2)cc1	1	12*	-44	-8	1
CC(C)(C)n1nnnc1C(c1cc2ccccc2o1)N1CCCCC1 (stereo not drawn)	.	.	.	.	-5
Cc1ccc2nc(/C(C#N)=C\c3ccc([N+](=O)[O-])o3)[nH]c2c1	575*	105*	-182	i	12
